“And” between values parts separate entries of the source, which are not always exact repeats. Equal entries are not always repeated. Hit rate of the full screen: of about 400,000 compounds, about 3,700 (0.93%) were called active. Roughly 3% stayed inconclusive and do not appear here. What follows is part of a selection rich in actives, with near analogues and random picks from the rest. Unmarked numbers belong to inactive results. Calls come from the whole dose curve; as a rule, active = well fitted inhibition curve with a large enough effect; inconclusive = small, poorly fitted or top-dose-only effect, or another doubt; inactive = no such curve, though single readings can be large or run the other way.
% is set by controls: 0 for no effect and ±100 for the full control effect; potency is the fitted concentration of half-maximal effect.

This assay deals with Vitamin D3 receptor (Homo sapiens) (UniProt P11473). Description: Inhibitors of the vitamin D receptor (VDR): qHTS. Particulars: VDR-SRC2-3 peptide fluorescence polarization, 2 h; max response, negative = inhibition: active compounds read low. An excerpt: The vitamin D receptor (VDR) is a ligand-activated transcription factor and is partially responsible for the regulation of the endocrine system. This includes the transcriptional regulation of genes involved in the production of the parathyroid hormone (PTH) and the regulation of the blood calcium level. High levels of PHT can cause hypercalcemia in the case of primary and tertiary hyperparathyroidism. The VDR-mediated gene regulation, activated by its ligand 1,25-dihydroxyvitamin D3 (1,25-(OH)2D3), is governed by the recruitment of coactivators. Our hypothesis is that small molecules, with the ability to inhibit the interaction between VDR and certain coactivators, are able to selectively modulate VDR-mediated transcription. Our long term objective is the application these VDR-coactivator inhibitors to study the role of VDR-coactivator binding for specific VDR regulated genes. Ultimately, these molecules can be developed into new treatments for hypercalcemic hyperparathyroidism. No small molecule or non-peptide inhibitors are known for the VDR-coactivator interaction.
Chain of Vitamin D3 receptor (Homo sapiens) (P11473 whole entry, looked up): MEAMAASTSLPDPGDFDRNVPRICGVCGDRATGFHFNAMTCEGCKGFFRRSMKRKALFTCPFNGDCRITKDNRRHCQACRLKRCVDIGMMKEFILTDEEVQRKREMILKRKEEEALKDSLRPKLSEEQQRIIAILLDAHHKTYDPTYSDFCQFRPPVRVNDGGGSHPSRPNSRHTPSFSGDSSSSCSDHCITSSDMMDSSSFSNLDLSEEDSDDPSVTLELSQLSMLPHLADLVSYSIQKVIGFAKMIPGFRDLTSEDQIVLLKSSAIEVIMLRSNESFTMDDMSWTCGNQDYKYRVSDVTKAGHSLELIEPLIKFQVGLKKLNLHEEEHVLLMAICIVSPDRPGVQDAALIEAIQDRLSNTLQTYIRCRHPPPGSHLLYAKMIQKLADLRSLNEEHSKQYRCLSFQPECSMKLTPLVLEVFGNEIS
In a collaboration between the University of Wisconsin, Milwaukee and the NIH Chemical Genomics Center (NCGC) a HTS-compatible enzymatic assay was developed. The assay uses fluorescence polarization as its read-out to measure the inhibition between VDR and coregulator peptide SRC2-3 exerted by small molecules. This assay was used to screen the NIH Molecular Libraries Small Molecule Repository (MLSMR).
NIH Chemical Genomics Center [NCGC]
NIH Molecular Libraries Probe Centers Network [MLPCN]
Assay Submitter (PI): Alexander Arnold, University of Wilwaukee
Both solutions are kept at 4 deg C and protected from light and dispensed using a Kalypsys dispenser. Then 23nl of compounds and controls are added with Kalypsys pintool. […] Plate is centrifuged at 1000 RPM for 15 seconds to remove any residual bubbles. The plate is then incubate at ambient room temperature for 2 hours.
A general note: qHTS replaces the single test concentration by a dilution series.
On to `COc1cc2c(cc1OC)[C@@H]1C(=O)c3ccc(O)c(CC=C(C)C)c3OC1CO2` (stereo partly specified), for which the max response, negative = inhibition was 10.7%.

In the case of `O=C1CCc2cccc3c2N1CC3`, the max response, negative = inhibition was -0.897%.

For `CO[C@@H]1C[C@@H](C[C@H]2CC[C@H](C)[C@@H]([C@@H](C)C(=O)O)O2)O[C@]2(O[C@](C)([C@H]3CC[C@@](C)(C4OC([C@H]5O[C@@](O)(CO)[C@H](C)C[C@@H]5C)C[C@@H]4C)O3)C[C@H]2C)[C@@H]1C` (stereo partly specified), the max response, negative = inhibition is 10.2%.

Consider `COc1ccc2[nH]cc(CCNCc3ccc(Br)cc3)c2c1`, for which the max response, negative = inhibition is 5.83%.

`C/C(=C\C=C/[C@@H](C)C(=O)O)[C@H]1CN[C@H](C(=O)O)[C@@H]1CC(=O)O`: the max response, negative = inhibition was -9.05%.

As to `CC(=O)[O][Sn]([c]1ccccc1)([c]1ccccc1)[c]1ccccc1`, the Potency was 2.24 µM (active).

With `CN(C)C[C@H]1CCCC[C@]1(O)c1cccc(O)c1`, the max response, negative = inhibition was 1.62%.

As for `CNC(C)[C@@H](O)c1ccccc1` (stereo partly specified), the max response, negative = inhibition is 2.28%.

Consider `O=C(O)c1cc[c]([Sb](=[O])([OH])[OH])cc1[N+](=O)[O-]`, for which the max response, negative = inhibition is -21.9%.

Consider `Cc1ccc(-n2c(/C=C/c3cccc(C(F)(F)F)c3)nc3ccccc3c2=O)cc1`, for which the max response, negative = inhibition is 9.47%.

Turning to `CCN1C[C@]2(C)CC[C@H](O)[C@@]34[C@@H]5CC6[C@@H](OC)C[C@@](O)([C@@H]5[C@@H]6O)[C@H](C[C@@H]23)[C@H]14`, the max response, negative = inhibition was 0.208%.

For `COC(=O)N1C(c2ccccc2)C1c1ccccc1` (stereo unspecified), the max response, negative = inhibition was 8.84%.

For `CCNC[C@H](O)c1cccc(O)c1`, the max response, negative = inhibition was -1.81%.

As to `C=CCSSCC=C`, the Potency is 20 µM (active).

In the case of `C=CCN1CCC2(C)c3cc(O)ccc3CC1[C@@H]2C` (stereo partly specified), the max response, negative = inhibition was 1.58%.

Turning to `c1ccc2c(c1)[I+]c1ccccc1-2`, the max response, negative = inhibition was -6.32%.

For `CCOC(=O)C(O)(c1ccc(NC(=O)c2ccco2)c(OC)c1)C(F)(F)F` (stereo unspecified), the max response, negative = inhibition was 9.73%.

Turning to `CC(C)(O)c1[se]c2ccccc2c1I`, the max response, negative = inhibition was -15.8%.

As for `CC[C@@H]1CN2CC[C@@H]1C[C@H]2[C@H](O)c1ccnc2ccc(OC)cc12`, the max response, negative = inhibition is 3.71%.

`C=CCN(CC=C)C(=O)Nc1ccc(OCC)cc1`: the max response, negative = inhibition was -2.13%.

As to `O=C1NC(=O)N(c2ccccc2)C(=O)/C1=C/c1ccc([N+](=O)[O-])s1`, the Potency was 50.1 µM (active).

As to `CC(C)(Cc1c[nH]c2ccc(Cl)cc12)NCCOc1ccccc1OCC1CC1`, the max response, negative = inhibition was -1.04% and 2.67%.

With `CC[N+](C)(CC)CCC[n+]1c(-c2ccccc2)c2cc(N)ccc2c2ccc(N)cc21`, the Potency was 8.91 µM (active).

In the case of `C[C@]12CC[C@H](O)C[C@@H]1CC[C@H]1[C@H]2CC[C@]2(C)C(=O)CC[C@@H]12`, the max response, negative = inhibition is -9.44% and 0.624% and 3.94%.

Turning to `CCCCCCCCCCCCCC(=O)O[C@@H]1[C@@H](C)[C@@]2(O)[C@@H](C=C(CO)C[C@]3(O)C(=O)C(C)=C[C@@H]23)[C@@H]2C(C)(C)[C@]12OC(C)=O`, the max response, negative = inhibition was 3.48%.

On to `C[C@@]12CCC3C(CC[C@@H]4CC(O)CC[C@@]34C)C1CCC2O` (stereo partly specified), for which the max response, negative = inhibition is -4.26%.

As to `COC1=C[C@]23CCCN2CCc2cc4c(cc2[C@@H]3[C@@H]1O)OCO4`, the max response, negative = inhibition was -4.23%.

Take `CC[N+]1(CCOC(=O)C(O)(c2ccccc2)c2ccccc2)CCCCC1`: the max response, negative = inhibition was 4.12%.

Regarding `C[C@@H]1C[C@H]2CC[C@H](O2)[C@H](C)C(=O)O[C@@H](C)C[C@@H]2CC[C@@H](O2)[C@@H](C)C(=O)O[C@H](C)C[C@H]2CC[C@H](O2)[C@H](C)C(=O)O[C@@H](C)C[C@@H]2CC[C@@H](O2)[C@@H](C)C(=O)O1`, the max response, negative = inhibition was 8%.

Regarding `C=CCN1CCC23c4c5ccc(O)c4O[C@H]2C(=O)CC[C@@]3(O)C1C5` (stereo partly specified), the max response, negative = inhibition is -0.103% and 4.39%.

Take `CC(C)(c1ccc(OC[C@@H]2CO2)cc1)c1ccc(OC[C@H]2CO2)cc1`: the max response, negative = inhibition is 4.79%.

Consider `c1ccc(CCCCN2CCC(c3ccccc3)CC2)cc1`, for which the max response, negative = inhibition is 6.23% and 8.72%.

Regarding `Cc1ccc(NC(=O)N(Cc2ccc3c(c2)OCO3)C2CCN(Cc3ccccc3)CC2)cc1F`, the max response, negative = inhibition is 4.08%.

As to `COc1cc(Cn2c(N)c(C(=O)NCc3ccco3)c3nc4ccccc4nc32)cc(OC)c1OC`, the Potency is 79.4 µM (active).

As to `CCN1C[C@]2(COC)C(O)C[C@H](OC)[C@@]34C5C[C@]6(O)C(OC)C(O)[C@](OC(C)=O)(C5C6OC(=O)c5ccccc5)C(C(OC)C23)C14` (stereo partly specified), the max response, negative = inhibition is 4.87%.

As for `Cc1cc(C=C2C(=O)NC(=O)NC2=O)c(C)n1-c1ccncc1`, the max response, negative = inhibition is -27.9%.

For the molecule `CN1CCCC(=C(c2cccs2)c2cccs2)C1`, the max response, negative = inhibition was 3.88%.

For `CN1C2CC3CC1C(O3)C2O` (stereo unspecified), the max response, negative = inhibition was -5.48%.

Turning to `C=CCN1C(=O)NC(=O)/C(=C/c2ccc(OCC(=O)Nc3ccc(C)cc3)cc2)C1=O`, the Potency is 70.8 µM (active).

Turning to `COC([CH2][Hg])CNC(=O)c1ccccc1OCC(=O)O` (stereo unspecified), the Potency is 5.62 µM (active).

Take `COC(=O)C1=C(c2ccccc2)C[C@@H]2CC[C@H]1N2C(=O)NCc1ccco1`: the max response, negative = inhibition is -7.95%.

With `COc1ccccc1-c1[se]c2ccccc2c1I`, the max response, negative = inhibition was -10.1%.

Regarding `c1csc(CN2CCCC3(CCNCC3)C2)n1`, the max response, negative = inhibition was -8.79%.

As for `Fc1ccc(C(OCCN2CCN(C/C=C\c3ccccc3)CC2)c2ccc(F)cc2)cc1`, the max response, negative = inhibition was -15.8%.

Take `C1CC[C@H]([C@@]23C[C@H](C[C@H]4CCCN[C@H]42)[C@@H]2CCCCN2C3)NC1`: the max response, negative = inhibition was 1.42%.

With `COc1ccc(C2Oc3c(I)c(OC)cc(OC)c3CC2O)cc1OC` (stereo unspecified), the max response, negative = inhibition was -4.29%.

For the origin of these results see PubChem BioAssay AID504847 (National Center for Advancing Translational Sciences (NCATS), 2011).
